Measured values from PubChem BioAssay (EPA / NIEHS).
Calls of active or inactive are those of the source. Rule for the calls: active = hit-call score of the fitted dose curve at least 0.9, where 1 is the maximum; inactive = score below 0.9.

Read-out: Pselectin, SELP (gene 6403)
Assay: BSK_4H_Pselectin: BioMAP Diversity Plus: 4H Assay for Pselectin Biomarker Activity (AID 2283026)
Conditions: primary human endothelial cells (HUVEC); actives raise or lower the signal
Procedure, shortened: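 ELISA of surface P-selectin on HUVEC, 24 h after dosing, with parallel SRB staining (0.1% after 10% TCA fixation, 560 nm) for overt cytotoxicity. Activity fitted in both directions relative to DMSO.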

Row | SMILES | AC50 | outcome
1 | CCn1c2ccccc2c2cc(N)ccc21 | 1230 nM (active) | 
2 | COC(=O)c1ccc(C)cc1 |  | inactive
3 | CN(CCOc1ccc(CC2SC(=O)NC2=O)cc1)c1ccccn1 (configuration not stated) | 1120 nM (active) | 
4 | CC(=O)/C=C/C1=C(C)CCCC1(C)C |  | inactive
5 | BrC1CCC(Br)C(Br)CCC(Br)C(Br)CCC1Br (configuration not stated) | 2570 nM (active) | 
6 | O=C(O)C[C@H](O)C[C@H](O)/C=C/c1c(C2CC2)nc2ccccc2c1-c1ccc(F)cc1 | 152 nM (active) | 

Read-out: not listed separately
Assay: BSK_4H_SRB: Viability Assessment in the BioMAP Diversity Plus: 4H Assay (AID 2283027);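 note: cells exposed to compound for 24 h before staining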;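 for AC50: curves fitted both ways versus DMSO so AC50 may be loss or gain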
Conditions: primary human endothelial cells (HUVEC)
Procedure, shortened: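 Cytotoxicity read-out in primary human endothelial cells: after 24 h compound exposure, cells were TCA-fixed (10%), stained with 0.1% SRB and absorbance taken at 560 nm. Values fitted in both directions relative to DMSO.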

Row | SMILES | outcome | AC50
7 | CCn1c2ccccc2c2cc(N)ccc21 | inactive | 
8 | COC(=O)c1ccc(C)cc1 | inactive | 
9 | CN(CCOc1ccc(CC2SC(=O)NC2=O)cc1)c1ccccn1 (configuration not stated) | inactive | 
10 | CC(=O)/C=C/C1=C(C)CCCC1(C)C | inactive | 
11 | BrC1CCC(Br)C(Br)CCC(Br)C(Br)CCC1Br (configuration not stated) |  | 4730 nM (active)
12 | O=C(O)C[C@H](O)C[C@H](O)/C=C/c1c(C2CC2)nc2ccccc2c1-c1ccc(F)cc1 |  | 847 nM (active)
